PubChem BioAssay (Tox21)
Records with an inconclusive call do not appear. The source made the active and inactive calls. Unless noted, calls come from the whole dose curve; as a rule, active = well fitted curve in the direction sought with a large enough effect in the repeat runs; inconclusive = weak or mixed curves; inactive = no such curve, though single readings can be large; an effect the other way counts as inactive or inconclusive.

What was measured:
[1] = qHTS assay to identify aromatase inhibitors - cell viability counter screen (AID 743084);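 note: cells stimulated with testosterone during compound exposure; nearly all actives have a fitted effect of over 55% in size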
[2] = molecular target: Aryl hydrocarbon receptor (Homo sapiens) (UniProt P35869); assay: qHTS assay to identify small molecule that activate the aryl hydrocarbon receptor (AhR) signaling pathway (AID 743085);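 note: HG2L7.5c1 human HepG2 liver cells with stably integrated DRE-driven firefly reporter; series mostly up to about 70 µM; nearly all actives have a fitted effect of over 15% in size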
How it was run: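 24 h compound exposure, 37C, HepG2-derived HG2L7.5c1 cells with DRE-responsive luciferase. Readouts: fluorescence viability, then luminescence at room temperature after 30 min.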

[3] = qHTS assay to identify small molecule that activate the aryl hydrocarbon receptor (AhR) signaling pathway - cell viability counter screen (AID 743086);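 note: HepG2 liver cells carrying the AhR DRE luciferase reporter; series mostly up to about 70 µM; nearly all actives have a fitted effect of over 45% in size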
How it was run: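 Cytotoxicity counter screen: CellTiter-Fluor signal (30 min, 37 C) in 4000 HepG2 cells/well carrying the DRE-luciferase reporter, following 24 h compound exposure at 37 C.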

[4] = molecular target: Peroxisome proliferator-activated receptor gamma (Homo sapiens) (UniProt P37231); assay: qHTS assay to identify small molecule agonists of the peroxisome proliferator-activated receptor gamma (PPARg) signaling pathway (AID 743094; active = well fitted activation curve with a large enough effect in the signal ratio in the repeat runs, not every such curve was filed as active; the % refers to the signal ratio)
How it was run: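 GeneBLAzer PPARg UAS-bla HEK293H cells carrying a stably integrated beta-lactamase reporter were pre-incubated 5 h at 37C, then exposed to compounds in DMSO for 17 h at 37C; LiveBLAzer B/G FRET substrate was added for 1 h at room temperature and fluorescence read.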

[5] = qHTS assay to identify small molecule antagonists of the peroxisome proliferator-activated receptor gamma (PPARg) signaling pathway - cell viability counter screen (AID 743194); note: nearly all actives have a fitted effect of over 55% in size
How it was run: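 Viability was measured as CellTiter-Glo luminescence in GeneBLAzer PPARg UAS-bla HEK293H cells. These cells had been exposed 17 h at 37 C to compounds together with rosiglitazone at 50 nM final, with the beta-lactamase readout taken in the same wells.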

[6] = qHTS assay for small molecule agonists of the antioxidant response element (ARE) signaling pathway (AID 743202; active = well fitted activation curve with a large enough effect in the signal ratio in the repeat runs, not every such curve was filed as active; the % refers to the signal ratio)
How it was run: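 Quantitative high-throughput format in HepG2 cells bearing an integrated ARE-beta-lactamase reporter. Compound exposure lasted 16 h at 37 C, and fluorescence was read 2 h after adding LiveBLAzer B/G substrate at room temperature.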

[7] = qHTS assay for small molecule agonists of the antioxidant response element (ARE) signaling pathway - cell viability counter screen (AID 743203; calls by dose curve; note: nearly all actives have a fitted effect of over 55% in size)
How it was run: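 CellSensor ARE-bla HepG2 cells, 2,000 per well, rested 5 hrs at 37C/5% CO2, then exposed to compound in DMSO for 16 hrs; viability read as CellTiter-Glo luminescence after 30 min at room temperature, in the reporter wells.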

[8] = qHTS assay for small molecule activators of the heat shock response signaling pathway - cell viability counter screen (AID 743209); note: nearly all actives have a fitted effect of over 50% in size
How it was run: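 CellSensor HSE-bla HeLa cells, plated overnight at 37 C/5% CO2, were exposed to compounds in DMSO for 5 h at 37 C. Viability was then read in the same wells by CellTiter-Glo luminescence after 30 min at room temperature.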

[9] = qHTS assay for small molecule activators of the heat shock response signaling pathway (AID 743210; active = well fitted activation curve with a large enough effect in the signal ratio in the repeat runs, with a control signal flat, not every such curve was filed as active; the % refers to the signal ratio;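 note: HeLa cells with beta-lactamase reporter driven by heat shock elements; series mostly up to about 63 µM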)
How it was run: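 HeLa HSE-bla cells, overnight plating; cpd in DMSO 5 h, 37 C; LiveBLAzer B/G FRET substrate 2.5 h RT; fluorescence intensity read.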

Measured: Potency

Peroxisome proliferator-activated receptor gamma (Homo sapiens), sequence (P37231 whole entry, looked up): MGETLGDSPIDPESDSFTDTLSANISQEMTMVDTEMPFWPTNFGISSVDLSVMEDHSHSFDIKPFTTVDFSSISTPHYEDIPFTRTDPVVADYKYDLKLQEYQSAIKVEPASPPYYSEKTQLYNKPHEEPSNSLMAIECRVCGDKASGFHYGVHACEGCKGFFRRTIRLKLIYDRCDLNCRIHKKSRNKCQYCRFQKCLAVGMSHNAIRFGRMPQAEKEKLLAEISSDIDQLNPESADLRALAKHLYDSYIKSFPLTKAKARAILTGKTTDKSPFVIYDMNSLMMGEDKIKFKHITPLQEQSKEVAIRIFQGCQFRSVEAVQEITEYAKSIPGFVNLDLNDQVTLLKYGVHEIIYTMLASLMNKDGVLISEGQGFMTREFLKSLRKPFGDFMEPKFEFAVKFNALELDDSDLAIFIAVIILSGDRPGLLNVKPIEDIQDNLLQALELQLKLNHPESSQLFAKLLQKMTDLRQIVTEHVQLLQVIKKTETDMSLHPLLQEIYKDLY
Aryl hydrocarbon receptor (Homo sapiens), sequence (P35869 whole entry, looked up): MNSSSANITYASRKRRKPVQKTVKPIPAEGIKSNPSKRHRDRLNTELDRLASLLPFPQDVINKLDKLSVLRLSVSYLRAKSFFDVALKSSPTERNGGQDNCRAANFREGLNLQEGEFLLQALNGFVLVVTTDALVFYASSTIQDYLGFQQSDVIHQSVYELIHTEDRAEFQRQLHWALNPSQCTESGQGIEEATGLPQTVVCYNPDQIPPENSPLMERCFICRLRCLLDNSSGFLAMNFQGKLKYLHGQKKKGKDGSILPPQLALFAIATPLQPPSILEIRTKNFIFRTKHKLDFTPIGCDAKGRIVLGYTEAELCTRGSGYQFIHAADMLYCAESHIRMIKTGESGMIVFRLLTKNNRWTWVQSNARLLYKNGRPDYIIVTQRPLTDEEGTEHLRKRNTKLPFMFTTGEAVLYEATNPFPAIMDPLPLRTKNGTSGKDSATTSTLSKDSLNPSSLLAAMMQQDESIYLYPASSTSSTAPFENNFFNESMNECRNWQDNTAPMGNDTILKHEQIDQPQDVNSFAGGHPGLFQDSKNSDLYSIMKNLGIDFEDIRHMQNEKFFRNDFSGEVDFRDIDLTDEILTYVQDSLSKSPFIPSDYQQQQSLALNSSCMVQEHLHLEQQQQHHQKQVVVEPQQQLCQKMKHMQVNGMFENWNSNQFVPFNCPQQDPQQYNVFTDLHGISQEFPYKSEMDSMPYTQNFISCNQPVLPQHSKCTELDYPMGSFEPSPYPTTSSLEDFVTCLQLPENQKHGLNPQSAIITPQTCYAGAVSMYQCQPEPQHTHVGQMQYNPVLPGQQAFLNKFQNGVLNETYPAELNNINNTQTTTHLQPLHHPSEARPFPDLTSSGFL

CCN[C@H]1CN(CCCOC)S(=O)(=O)c2sc(S(N)(=O)=O)cc21
inactive: all assays above

CCCCC(CC)COC(=O)COc1cc(Cl)c(Cl)cc1Cl (stereo not given)
inactive: all assays above

COc1ccc(Nc2ccc(OC)cc2)cc1
inactive: all assays above

CN1C(=O)CC(c2ccccc2)C1=O (stereo not given)
not listed: [7]
inactive: all other assays above

CCCCN1C[C@H](O)[C@@H](O)[C@H](O)[C@H]1CO
not listed: [5] | [7]
inactive: all other assays above

CCCCNc1cc(C(=O)O)cc(S(N)(=O)=O)c1Oc1ccccc1
not listed: [4]
inactive: all other assays above

Cc1ccsc1C(=CCCN1CCC[C@@H](C(=O)O)C1)c1sccc1C
not listed: [6] | [7] | [9]
inactive: all other assays above

C=O
not listed: [4]
inactive: all other assays above

CCCCCCCCCC/C=C/C#N
not listed: [5] | [6] | [9]
inactive: all other assays above
